Results published in the supplement of paper PMC7156485.
± gives the standard deviation of the averaged measurements.

Tests used:
Conditions in all cases: concentration: 10 µM; 24 h
HCC1569 [1] = assay: cell number relative to DMSO (% of DMSO); higher = more cells (less growth inhibition / toxicity)
In short: (§1)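 Using 384-well plates with 800 cells per well in RPMI plus 10% FBS, HCC1569 and TDF cells were exposed to compounds at 10 µM, in triplicate, for 24 h at 37 °C. Imaging of six fields per well at ×10 followed H1.0 and DAPI staining. The reported quantity, H1.0 nuclear intensity or cell number, is a median of replicates given as percent of the plate control, and HCC1569 values were smoothed for positional effects.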

TDF [2] = assay: as above
In short: as §1

TDF [3] = assay: H1.0 immunofluorescence intensity relative to DMSO (% of DMSO); higher = stronger H1.0 induction, active = 120 or more
In short: as §1

HCC1569 [4] = assay: H1.0 immunofluorescence intensity relative to DMSO (% of DMSO); higher = stronger H1.0 induction, active = 140 or more
In short: as §1
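Wherever H1.0 immunofluorescence intensity relative to DMSO is given: TDF is a line of transformed human dermal fibroblasts of mesenchymal origin.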
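Wherever cell number relative to DMSO is given: TDF denotes transformed human dermal fibroblasts of mesenchymal origin.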

Row | SMILES | cell number (HCC1569 [1]) | cell number (TDF [2]) | H1.0 immunofluorescence intensity (TDF [3]) | H1.0 immunofluorescence intensity (HCC1569 [4])
1 | O=c1[nH]c2ccccc2n1CCCN1CCN(C(c2ccccc2)c2ccccc2)CC1 [Oxatomide] | 98.3 ± 2.3 | 105 ± 7.4 | 90.8 (inactive) | 101 (inactive)
2 | OC1C(O)C(O)C(O)C(O)C1O (centres undefined) [1,2,3,4,5,6-cyclohexanehexol] | 102 ± 3 | 104 ± 7.5 | 96.9 (inactive) | 92.9 (inactive)
3 | Cc1ccc(C(=CCN2CCCC2)c2ccccn2)cc1.Cl [Triprolidine hydrochloride] | 106 | 105 | 97.5 (inactive) | 90 (inactive)
4 | COc1ccc(N2C(=O)CSC2c2cccc(Br)c2)c(OC)c1 (centres undefined) | 59.5 | 10.8 | 156 (active) | 146 (active)
5 | CC(C)C(CO)Nc1nc(Nc2cccc(Cl)c2)c2ncn(C(C)C)c2n1 (centres undefined) [Purvalanol A] | 68.8 ± 4.3 | 61.8 ± 9.4 | 98.3 (inactive) | 129 (inactive)
6 | O=C(Nc1cc(C(F)(F)F)cc(C(F)(F)F)c1)c1cc(Cl)ccc1O | 57 | 52.7 | 115 (inactive) | 122 (inactive)
7 | CC(C)(C)n1nc(Cc2cccc3ccccc23)c2c(N)ncnc21 [PP1 Analog II, 1NM-PP1] | 82.1 | 103 | 93.1 (inactive) | 152 (active)
8 | CC12CC3CC(C)(C1)CC(N)(C3)C2.Cl [Memantine.HCl] | 94.8 | 102 | 90.8 (inactive) | 100 (inactive)
9 | CCCCC=CCCCCCCCC(=O)O [9(Z)-Tetradecenoic acid] | 98.2 | 105 | 104 (inactive) | 99.8 (inactive)
10 | CCC1(C)CC(=O)NC1=O (centres undefined) [Ethosuximide] | 102 | 98.8 | 94.1 (inactive) | 88 (inactive)
11 | N#CC(=C(N)Sc1ccc(N)cc1)c1ccccc1C(F)(F)F [MEK1/2 Inhibitor] | 100 | 111 | 86 (inactive) | 110 (inactive)
12 | CC(O)CCCC(O)C=CC1C(O)CC(O)C1CC=CCCCC(=O)O [19(R)-Hydroxy-prostaglandin F2a] | 104 | 101 | 93.3 (inactive) | 95.9 (inactive)
13 | Br.COc1ccccc1N1CCN(CCCCN2C(=O)c3ccccc3C2=O)CC1 [NAN-190 hydrobromide] | 104 | 102 | 90.9 (inactive) | 100 (inactive)
14 | CCCCCCCCCCCCCCCCC(=O)O [Heptadecanoic acid] | 99.9 | 94.9 | 103 (inactive) | 103 (inactive)
15 | CC(COc1ccccc1)N(CCCl)Cc1ccccc1.Cl (centres undefined) [Phenoxybenzamine hydrochloride] | 71.6 | 69.5 | 105 (inactive) | 107 (inactive)
16 | CCCCC1CCC(c2nc(-c3ccncc3)no2)CC1 (centres undefined) [4-[5-(4-butylcyclohexyl)-1,2,4-oxadiazol-3-yl]pyridine] | 94.1 | 98.3 | 108 (inactive) | 104 (inactive)
17 | COc1c(O)cc2c(c1O)C1OC(CO)C(O)C(O)C1OC2=O (centres undefined) [Bergenin] | 99 | 107 | 91.7 (inactive) | 93.5 (inactive)
18 | Cc1ccc(C(=O)c2ccc(CC(=O)O)n2C)cc1 [Tolmetin] | 101 | 99 | 104 (inactive) | 104 (inactive)
19 | COc1cc(C(O)C(=O)O)ccc1O (racemic) | 105 | 109 | 89.5 (inactive) | 91.2 (inactive)
20 | Cn1c(=O)[nH]c2ncn(C)c2c1=O [1,7-Dimethylxanthine] | 102 | 98.9 | 88 (inactive) | 85.7 (inactive)
21 | COc1cc(/C=C/C(=O)CC(=O)/C=C/c2ccc(O)cc2)ccc1O | 66.5 | 66.7 | 98.3 (inactive) | 161 (active)
22 | Cc1cn[nH]c1.Cl [4-Methylpyrazole hydrochloride] | 108 | 102 | 98.5 (inactive) | 95.4 (inactive)
23 | O=C(O)c1cc2cc(F)ccc2[nH]1 [5-Fluoroindole-2-carboxylic acid] | 99.3 | 89 | 102 (inactive) | 98.6 (inactive)
24 | CN(C)CC(=O)Nc1ccc2[nH]c(=O)c3ccccc3c2c1.Cl.O | 101 | 99.1 | 97.4 (inactive) | 91.3 (inactive)
25 | Oc1ccc(C=Cc2cc(O)cc(O)c2)cc1 [Resveratrol] | 79.2 ± 6.3 | 79.5 ± 4 | 99.5 (inactive) | 113 (inactive)
26 | CCCCCCCOc1cc2c(cc1/C(C)=C/c1ccc(C(=O)O)cc1)C(C)(C)CCS2(=O)=O | 96.9 | 101 | 88.9 (inactive) | 102 (inactive)

Row | SMILES | cell number (HCC1569 [1]) | cell number (TDF [2]) | H1.0 immunofluorescence intensity (TDF [3]) | H1.0 immunofluorescence intensity (HCC1569 [4])
27 | CC#N.Nc1nc(Nc2ccc(S(N)(=O)=O)cc2)nn1C(=O)c1c(F)cccc1F [Aurora Kinase/Cdk Inhibitor] | 62 | 39.5 | 98.1 (inactive) | 83.7 (inactive)
28 | Cl.O.O.c1ccc2c(c1)CN1CCCC1=N2 [Desoxypeganine] | 101 | 109 | 89.6 (inactive) | 86.8 (inactive)
29 | NC(=O)c1ncn(C2OC(CO)C(O)C2O)c1O (centres undefined) [Mizoribine] | 101 | 99.2 | 91.2 (inactive) | 89.3 (inactive)
30 | COC(C(=O)C(O)C(C)O)C1Cc2cc3cc(OC4CC(OC5CC(O)C(O)C(C)O5)C(O)C(C)O4)c(C)c(O)c3c(O)c2C(=O)C1OC1CC(OC2CC(OC3CC(C)(O)C(O)C(C)O3)C(O)C(C)O2)C(O)C(C)O1 (centres undefined) [Mithramycin A] | 68.7 | 29.9 | 109 (inactive) | 112 (inactive)
31 | Cl.Clc1cccc(Cl)c1NC1=NCCN1 [Clonidine hydrochloride] | 99.2 | 103 | 94.1 (inactive) | 90 (inactive)
32 | CCCCCN(CCCCC)C(=O)C(CCC(=O)[O-])NC(=O)c1ccc(Cl)c(Cl)c1.[Na+] (centres undefined) [Lorglumide sodium] | 103 | 107 | 100 (inactive) | 89.8 (inactive)
33 | CC(=O)OC1(C(C)=O)CCC2C3C=C(Cl)C4=CC(=O)C5CC5C4(C)C3CCC21C (centres undefined) [Cyproterone Acetate] | 107 | 93.8 | 103 (inactive) | 99.8 (inactive)
34 | COc1c2ccoc2cc2oc(C)cc(=O)c12 [Visnagin] | 103 | 102 | 94.7 (inactive) | 82.3 (inactive)
35 | CCCCCC(O)C=CC=CCCCCCCCC(=O)O (racemic) | 102 | 107 | 95.9 (inactive) | 101 (inactive)
36 | CN(C)CCOC(c1ccccc1)c1ccccc1.Cl [Diphenhydramine hydrochloride] | 100 | 105 | 88.7 (inactive) | 97 (inactive)
37 | COc1cc2c(c(OC)c1OC)-c1c(cc(OC)c(OC)c1OC)CC(C)C(C)C2 (stereo not drawn) [R(+)-Schisandrin A] | 105 | 103 | 91.6 (inactive) | 94.9 (inactive)
38 | CC(=O)C(C)=NO [2,3-Butanedione monoxime] | 100 | 95.2 | 106 (inactive) | 115 (inactive)
39 | Cc1cc(C(=O)Nc2cccc(C(=O)Nc3cccc(C(F)(F)F)c3)c2)on1 | 100 | 104 | 99.6 (inactive) | 113 (inactive)
40 | COc1cc2nc(N3CCN(C(=O)c4ccco4)CC3)nc(N)c2cc1OC.Cl [Prazosin.HCl] | 107 | 105 | 92 (inactive) | 95.8 (inactive)
41 | CCN(Cc1ccccc1)C(=O)Cn1c(=O)n(C)c2cnc(-c3ccccc3)nc21 | 75.1 | 17.6 | 156 (active) | 123 (inactive)
42 | CCCCCC=CCC=CCC=CCC=CCCCC(=O)O [Arachidonic acid] | 104 ± 6.4 | 93.9 ± 1.1 | 101 (inactive) | 105 (inactive)
43 | NCC1OC(OC2C(CO)OC(OC3C(O)C(N)CC(N)C3OC3OC(CO)C(O)C(O)C3N)C2O)C(N)C(O)C1O.O=S(=O)(O)O (centres undefined) [Paromomycin sulfate] | 105 | 106 | 93.7 (inactive) | 101 (inactive)
44 | CC12CCC3c4ccc(O)cc4CCC3C1CCC2O (centres undefined) [Estradiol] | 94.6 | 93.8 | 97.6 (inactive) | 121 (inactive)
45 | O=c1[nH]c(=O)n(C2CC(O)C(CO)O2)cc1Br (centres undefined) [5-Bromo-2'-deoxyuridine] | 99 | 106 | 95.7 (inactive) | 105 (inactive)
46 | CCCCc1ncc(C=C(Cc2cccs2)C(=O)O)n1Cc1ccc(C(=O)O)cc1.CS(=O)(=O)O [Eprosartan mesylate] | 97.1 | 91.7 | 96.4 (inactive) | 97.4 (inactive)
47 | c1ccc(C2CN3CCSC3=N2)cc1 (centres undefined) [Levamisole] | 98.3 | 94.6 | 102 (inactive) | 92.1 (inactive)
48 | O=C([O-])c1cc(=O)c2c(OCC(O)COc3cccc4oc(C(=O)[O-])cc(=O)c34)cccc2o1.[Na+].[Na+] [Disodium Cromoglycate] | 98.4 | 98.3 | 90.6 (inactive) | 103 (inactive)
49 | CC1CCC2C(C)C(OC(=O)CCC(=O)O)OC3OC4(C)CCC1C32OO4 (centres undefined) [Artesunate] | 87.2 ± 1.8 | 88.2 ± 5.5 | 99.1 (inactive) | 124 (inactive)
50 | CCCCCCCCCCCCCCCC(=O)NCC(COP(=O)([O-])OCC[N+](C)(C)C)OC (racemic) [rac-2-Methoxy-3-hexadecanamido-1-propylphosphocholine] | 75.4 | 65 | 185 (active) | 142 (active)
51 | COC1(NC(=O)CSCC#N)C(=O)N2C(C(=O)[O-])=C(CSc3nnnn3C)CSC21.[Na+] (centres undefined) [Cefmetazole sodium] | 101 | 110 | 91.2 (inactive) | 89.6 (inactive)
